Experimental findings from PubChem BioAssay (EPA / NIEHS) are described below.

Assay [1] in a line: ACEA_ER_80hr: ACEA Biosciences xCELLigence Real-Time Cell Analysis on Estrogen Receptor Agonism for Proliferation (AID 2282667; active means hit-call score of the fitted dose curve at least 0.9, where 1 is the maximum). The conditions noted are these: T47D proliferation, impedance (xCELLigence), 80 h. Put shortly: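 Impedance readout (RT-CES) of T47D proliferation at 80 h post-dose; gain of signal vs DMSO baseline. Compounds: 8 conc, 1:4 serial, top 100 uM final, ≤0.5% DMSO; biological duplicate.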

Assay [2] is described as follows: ATG_CRE_CIS: Attagene CIS-FACTORIAL HepG2 Assay for human cAMP Responsive Element (CRE) binding protein 3 (AID 2282926). Conditions: HepG2 CRE cis-reporter, Attagene multiplexed mRNA; actives raise or lower the signal. Put shortly:
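Endogenous CRE-binding activity in HepG2 is reported through a cis-regulated transfected reporter. Following a day of exposure, mRNA levels are determined by reverse transcription PCR and fluorescent fragment analysis; fits run in both directions versus DMSO.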

Assay [3] has as its target CCAAT/enhancer-binding protein beta (Homo sapiens) (UniProt P17676). The assay can be described thus: ATG_C_EBP_CIS: Attagene CIS-FACTORIAL HepG2 Assay for human CCAAT/Enhancer Binding Protein (C/EBP) beta (AID 2282927). The conditions noted are these: HepG2 Attagene cis-factorial transcription factor reporter; actives raise or lower the signal. In outline: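 Changes in reporter mRNA, rather than exogenous chimeric receptor activity, reflect native C/EBP signalling in transfected HepG2 cells dosed for 24 h; transcripts are detected by RT-PCR and capillary electrophoresis.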

Assay [4] in a line: ATG_CMV_CIS: Attagene CIS-FACTORIAL HepG2 Assay for human CMV (Internal Marker) (AID 2282928).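 Further: endpoint acts as a background internal control marker rather than a target.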 The conditions noted are these: HepG2 CMV promoter reporter, transcription factor profiling; actives raise or lower the signal. In outline:
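After transient transfection of HepG2 with reporter transcription units driven by cis-regulatory promoters, cells receive test chemical for 24 h. Labeled reporter amplicons, digested with HpaI, are sized and quantified by capillary electrophoresis against DMSO.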

Assay [5] is described as follows: ATG_DR4_LXR_CIS: Attagene CIS-FACTORIAL HepG2 Assay for human Liver X Receptor (LXR), DR4 submotif (AID 2282929). The conditions noted are these: HepG2 Attagene DR4 cis-reporter, mRNA transcription; actives raise or lower the signal. Put shortly: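 The endpoint is DR4-element-driven reporter transcripts after 24 h chemical exposure of transfected HepG2 cells. These were measured via RT-PCR and capillary electrophoresis, and gain or loss of signal was fitted relative to DMSO controls.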

For assay [6], the target named is Aryl hydrocarbon receptor (Homo sapiens) (UniProt P35869). The assay can be described thus: ATG_Ahr_CIS: Attagene CIS-FACTORIAL HepG2 Assay for human Aryl Hydrocarbon Receptor (Ahr) (AID 2282930). Conditions: HepG2 AhR cis-factorial reporter transcription; actives raise or lower the signal. In outline:
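HepG2, transient MRTU (cis) transfection, 24 h exposure. RNA → cDNA → PCR → 6-FAM primer extension → HpaI 2 h 37 C → CE. Fit: bidirectional, DMSO baseline.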

Assay [7] is described as follows: ATG_AP_1_CIS: Attagene CIS-FACTORIAL HepG2 Assay for human Activator Protein 1 (AP-1) (AID 2282931). Conditions: HepG2 Attagene cis-factorial AP-1 reporter mRNA; actives raise or lower the signal. Put shortly: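 Readout is reporter transcript level from endogenous transcription factor activity, quantified by RT-PCR with fluorescent primer extension and capillary electrophoresis. Transiently transfected HepG2 cells, 24 h exposure. Curves fitted both directions versus DMSO.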

The nature of assay [8]: ATG_AP_2_CIS: Attagene CIS-FACTORIAL HepG2 Assay for human Activator Protein 2 (AP-2) (AID 2282932). The conditions noted are these: HepG2 AP-2 cis-reporter, Attagene transcription factor profiling; actives raise or lower the signal. Put shortly: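 Step one: transient transfection of HepG2 with reporter transcription units. Step two: 24 h chemical exposure. Step three: RNA extraction, RT-PCR, labelled fragment analysis by capillary electrophoresis; DMSO serves as baseline.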

A short description of assay [9]: ATG_BRE_CIS: Attagene CIS-FACTORIAL HepG2 Assay for human Bone Morphogenetic Protein (BMP) Response Element (BRE) (AID 2282933). Conditions: HepG2 BMP response element reporter, Attagene transcription factor profiling; actives raise or lower the signal. Put shortly:
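HepG2 cells transiently transfected with multiplexed cis-element reporter units were dosed with chemical for 24 h. Reporter mRNA was measured by RT-PCR with fluorescent labelling, HpaI digestion and capillary electrophoresis; bidirectional fitting relative to DMSO.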

In assay [10] the target is Retinoic acid receptor alpha (Homo sapiens) (UniProt P10276). The assay can be described thus: ATG_DR5_RAR_CIS: Attagene CIS-FACTORIAL HepG2 Assay for human Retinoic Acid Receptor Alpha (RARE), DR5 submotif (AID 2282934). The conditions noted are these: HepG2 Attagene cis-factorial RARE DR5 reporter, mRNA; actives raise or lower the signal. In outline:
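HepG2, transient cis-reporter transfection, 24 h exposure. mRNA readout: RT-PCR, FAM label, HpaI cut, capillary electrophoresis. DMSO baseline, gain/loss fitting.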

Assay [11] concerns the target Transcription factor E2F1 (Homo sapiens) (UniProt Q01094). The assay can be described thus: ATG_E2F_CIS: Attagene CIS-FACTORIAL HepG2 Assay for human E2F Transcription Factor 1 (AID 2282935). The conditions noted are these: HepG2 Attagene cis-reporter, E2F reporter RNA transcripts; actives raise or lower the signal. In outline:
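Total RNA from 24 h-treated, reporter-transfected HepG2 cells undergoes DNase I treatment, oligo(dT) reverse transcription, PCR and 6-FAM primer extension before capillary electrophoresis.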

Assay [12] can be described thus: ATG_E_Box_CIS: Attagene CIS-FACTORIAL HepG2 Assay for human Enhancer Box (E-box) (AID 2282936). The conditions noted are these: HepG2 E-box cis-reporter transcription, actives raise or lower the signal. Put shortly: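 DMSO served as negative control and baseline for bidirectional fitting. Human hepatoma HepG2 cells, transiently transfected with cis-reporter constructs, were dosed 24 h; reporter mRNA read by RT-PCR and capillary electrophoresis.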

Assay [13] can be described thus: ATG_M_61_CIS: Attagene CIS-FACTORIAL HepG2 Assay for M61 Transcription Factor (Internal Marker) (AID 2282937). The conditions noted are these: HepG2 Attagene CIS-FACTORIAL M61 internal marker reporter; actives raise or lower the signal. In outline:
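Readout is reporter mRNA by RT-PCR, fluorescent primer extension and capillary electrophoresis, with gain or loss fitted relative to DMSO. Transfected HepG2 cells carrying endogenous-TF-driven cis reporters were exposed to chemicals for 24 hours.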

Assay [14] in a line: ATG_EGR_CIS: Attagene CIS-FACTORIAL HepG2 Assay for human Early Growth Response 1 (EGR1) (AID 2282938). Conditions: HepG2 Attagene CIS-FACTORIAL EGR reporter mRNA; actives raise or lower the signal. In outline: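 After 24 h compound exposure, RNA from reporter-transfected HepG2 cells was reverse-transcribed, PCR-amplified, fluorescently labelled and resolved by capillary electrophoresis. EGR1 reporter transcript changes, up or down, were fitted against DMSO, reflecting endogenous transcription-factor activity.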

The nature of assay [15]: ATG_M_19_CIS: Attagene CIS-FACTORIAL HepG2 Assay for M19 Transcription Factor (Internal Marker) (AID 2282939). The conditions noted are these: HepG2 Attagene CIS-FACTORIAL M19 internal marker reporter; actives raise or lower the signal. Put shortly: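 HepG2 cells transiently transfected with cis-regulated multiple reporter transcription units were dosed for 24 h; reporter mRNA was quantified by RT-PCR, 6-FAM primer-extension labelling, HpaI digestion and capillary electrophoresis, with bidirectional fitting against DMSO baseline.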

A short description of assay [16]: ATG_ERE_CIS: Attagene CIS-FACTORIAL HepG2 Assay for Estrogen Response Element (ERE) (AID 2282940). The conditions noted are these: HepG2 ERE cis-reporter, Attagene RNA transcript; actives raise or lower the signal. In outline:
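HepG2 cells transiently transfected with cis-promoter-driven multiplexed reporter transcription units report endogenous TF activity. After 24 h compound exposure, reporter mRNA is quantified by RT-PCR with capillary electrophoresis fluorescence; bidirectional fitting versus DMSO baseline.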

Assay [17] is described as follows: ATG_Ets_CIS: Attagene CIS-FACTORIAL HepG2 Assay for human Erythroblast Transformation Specific (ETS) (AID 2282941). The conditions noted are these: HepG2 ETS cis-reporter transcription, actives raise or lower the signal. In outline: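 Human HepG2 hepatoma cells were transiently transfected with promoter-driven reporter constructs and treated for 24 hours. Reporter transcripts were quantified by RT-PCR with fluorescent primer extension; bidirectional curve fitting used DMSO as reference.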

Assay [18] deals with Hepatocyte nuclear factor 3-beta (Homo sapiens) (UniProt Q9Y261). The assay can be described thus: ATG_FoxA2_CIS: Attagene CIS-FACTORIAL HepG2 Assay for human Forkhead box A2 (FOXA2) (AID 2282942). The conditions noted are these: HepG2 cis-reporter transcription factor activity, 24 h; actives raise or lower the signal. Put shortly:
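Endogenous transcription factor activity is captured via cis-element-driven reporter transcripts in transfected HepG2. Total RNA taken at 24 h post-dosing; labelled RT-PCR products resolved by capillary electrophoresis. Gain or loss fitted versus DMSO.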

Assay [19] in a line: ATG_FoxO_CIS: Attagene CIS-FACTORIAL HepG2 Assay for human Forkhead box O (FoxO) (AID 2282943). Conditions: HepG2 Attagene cis-reporter, FoxO element, mRNA; actives raise or lower the signal. In outline: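 Human hepatoma HepG2 cells carry transiently introduced reporter transcription units controlled by cis promoter elements. Chemical treatment lasted 24 h, and mRNA signal was compared with DMSO.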

Assay [20] can be described thus: ATG_GATA_CIS: Attagene CIS-FACTORIAL HepG2 Assay for human GATA Binding Protein (AID 2282944). Conditions: HepG2 GATA cis-element reporter, Attagene multiplex mRNA; actives raise or lower the signal. In outline:
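HepG2 cells transiently transfected with multiplexed cis-element reporter units reflecting endogenous transcription factor activity; reporter mRNA measured after 24 h dosing by RT-PCR, 6-FAM labeling, HpaI digestion and capillary electrophoresis. Bidirectional fitting versus DMSO baseline.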

Each structure is given as a SMILES string. Inconclusive results are not listed. Active and inactive are the calls of the source. How the source made its calls, unless noted: active means hit-call score of the fitted dose curve at least 0.9, where 1 is the maximum; inactive means score below 0.9.

Sequence of Aryl hydrocarbon receptor (Homo sapiens) (P35869 whole entry, looked up): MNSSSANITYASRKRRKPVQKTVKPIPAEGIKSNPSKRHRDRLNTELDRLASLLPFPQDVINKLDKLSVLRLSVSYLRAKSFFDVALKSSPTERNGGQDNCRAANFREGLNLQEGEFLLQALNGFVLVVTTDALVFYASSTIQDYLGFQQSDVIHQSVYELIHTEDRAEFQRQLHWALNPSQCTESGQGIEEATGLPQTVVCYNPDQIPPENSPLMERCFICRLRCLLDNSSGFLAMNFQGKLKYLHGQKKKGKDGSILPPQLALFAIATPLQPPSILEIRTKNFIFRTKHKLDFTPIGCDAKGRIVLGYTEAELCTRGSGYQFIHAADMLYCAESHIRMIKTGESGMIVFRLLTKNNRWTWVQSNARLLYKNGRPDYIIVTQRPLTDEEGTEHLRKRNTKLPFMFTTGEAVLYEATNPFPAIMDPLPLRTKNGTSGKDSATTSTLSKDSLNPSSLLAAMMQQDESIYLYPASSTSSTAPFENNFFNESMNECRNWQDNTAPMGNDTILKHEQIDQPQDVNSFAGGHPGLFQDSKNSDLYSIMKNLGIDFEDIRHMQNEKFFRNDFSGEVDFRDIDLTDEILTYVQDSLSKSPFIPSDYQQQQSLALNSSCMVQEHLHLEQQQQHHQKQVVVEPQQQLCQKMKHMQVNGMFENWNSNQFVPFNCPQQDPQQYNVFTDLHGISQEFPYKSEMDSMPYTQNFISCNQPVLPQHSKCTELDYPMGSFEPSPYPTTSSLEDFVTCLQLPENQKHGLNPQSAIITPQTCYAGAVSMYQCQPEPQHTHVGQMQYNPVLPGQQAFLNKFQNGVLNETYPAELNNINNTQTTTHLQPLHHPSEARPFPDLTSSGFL
Sequence of CCAAT/enhancer-binding protein beta (Homo sapiens) (P17676 whole entry, looked up): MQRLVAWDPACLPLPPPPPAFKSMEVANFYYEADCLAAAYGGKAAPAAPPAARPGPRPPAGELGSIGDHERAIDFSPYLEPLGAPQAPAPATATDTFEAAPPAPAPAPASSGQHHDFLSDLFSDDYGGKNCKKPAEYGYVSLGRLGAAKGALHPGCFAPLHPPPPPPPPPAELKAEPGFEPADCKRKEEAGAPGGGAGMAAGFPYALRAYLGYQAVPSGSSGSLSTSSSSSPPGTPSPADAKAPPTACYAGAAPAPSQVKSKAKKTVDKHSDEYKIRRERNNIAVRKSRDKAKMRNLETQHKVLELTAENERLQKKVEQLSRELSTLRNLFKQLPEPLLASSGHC
Sequence of Retinoic acid receptor alpha (Homo sapiens) (P10276 whole entry, looked up): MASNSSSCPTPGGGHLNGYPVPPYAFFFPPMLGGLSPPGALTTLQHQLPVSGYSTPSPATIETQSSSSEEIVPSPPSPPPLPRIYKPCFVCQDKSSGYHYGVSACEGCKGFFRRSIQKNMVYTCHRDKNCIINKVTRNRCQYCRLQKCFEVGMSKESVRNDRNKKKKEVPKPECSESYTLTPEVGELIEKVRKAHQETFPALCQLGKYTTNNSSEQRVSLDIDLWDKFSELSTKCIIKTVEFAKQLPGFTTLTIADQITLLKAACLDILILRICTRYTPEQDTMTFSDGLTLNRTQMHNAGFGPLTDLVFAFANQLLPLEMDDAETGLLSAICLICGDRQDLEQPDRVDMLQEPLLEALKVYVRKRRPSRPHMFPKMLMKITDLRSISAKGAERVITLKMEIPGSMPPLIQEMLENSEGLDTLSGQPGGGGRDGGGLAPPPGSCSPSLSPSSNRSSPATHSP
Sequence of Hepatocyte nuclear factor 3-beta (Homo sapiens) (Q9Y261 whole entry, looked up): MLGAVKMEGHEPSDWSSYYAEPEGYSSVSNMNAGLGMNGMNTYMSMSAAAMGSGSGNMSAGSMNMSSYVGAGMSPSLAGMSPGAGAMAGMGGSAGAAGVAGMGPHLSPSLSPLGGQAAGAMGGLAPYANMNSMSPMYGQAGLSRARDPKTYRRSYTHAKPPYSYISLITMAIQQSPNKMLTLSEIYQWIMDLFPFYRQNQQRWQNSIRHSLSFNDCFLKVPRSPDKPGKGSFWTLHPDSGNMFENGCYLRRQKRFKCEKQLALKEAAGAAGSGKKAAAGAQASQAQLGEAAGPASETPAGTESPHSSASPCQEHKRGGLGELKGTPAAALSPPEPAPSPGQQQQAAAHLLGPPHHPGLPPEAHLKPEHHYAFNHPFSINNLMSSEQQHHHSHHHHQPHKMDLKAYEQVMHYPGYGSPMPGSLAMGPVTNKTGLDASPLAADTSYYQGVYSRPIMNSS
Sequence of Transcription factor E2F1 (Homo sapiens) (Q01094 whole entry, looked up): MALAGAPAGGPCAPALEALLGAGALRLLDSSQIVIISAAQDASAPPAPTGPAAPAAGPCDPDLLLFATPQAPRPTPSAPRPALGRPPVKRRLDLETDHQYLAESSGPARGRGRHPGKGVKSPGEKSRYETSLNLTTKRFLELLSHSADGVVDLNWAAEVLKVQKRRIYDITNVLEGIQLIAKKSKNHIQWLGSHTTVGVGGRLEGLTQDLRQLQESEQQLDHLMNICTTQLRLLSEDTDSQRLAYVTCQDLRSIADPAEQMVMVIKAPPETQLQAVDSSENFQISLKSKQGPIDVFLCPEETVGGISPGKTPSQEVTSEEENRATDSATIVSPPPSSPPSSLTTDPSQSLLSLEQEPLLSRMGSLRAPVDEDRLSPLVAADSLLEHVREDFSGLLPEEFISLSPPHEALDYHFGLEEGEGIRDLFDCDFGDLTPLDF

Turning to `OCCC(O)CO` (stereo not given), the result in assay [1], in [2], in assay [3], in assay [4], in assay [5] and in assay [6] was inactive. Further, the result in assay [7], in [8], in assay [9], in [10], in [11] and in assay [12] was inactive. The compound was called inactive in assay [13], in assay [14], in [15], in assay [16], in assay [17] and in assay [18]. Further, the compound was classed as inactive in [19] and in assay [20].

In the case of `Cc1cc(=O)[nH]c(C(C)C)n1`, the compound was classed as inactive in [1], in [2], in [3], in assay [4], in assay [5] and in [6]. The outcome in assay [7], in assay [8], in [9], in [10], in assay [11] and in assay [12] was inactive. For the same compound, the call in assay [13], in assay [14], in assay [15], in assay [16], in assay [17] and in assay [18] was inactive. Also, the result in assay [19] and in assay [20] was inactive.

With `C=C(C)C(=O)OCC(F)(F)C(F)(F)C(F)(F)C(F)F`, the compound was called inactive in [1], in [2], in assay [3], in assay [4], in assay [5] and in [6]. Also, the compound was called inactive in assay [7], in assay [8], in assay [9], in [10], in assay [11] and in assay [12]. The call in [13], in [14], in [15], in assay [16], in [17] and in assay [18] was inactive. The compound was classed as inactive in assay [19] and in [20].

Consider `CCCCOC(=O)[C@H](C)O`, for which the outcome in assay [1], in assay [2], in assay [3], in assay [4], in assay [5] and in assay [6] was inactive. The compound was called inactive in [7], in [8], in assay [9], in [10], in assay [11] and in [12]. The outcome in [13], in [14], in assay [15], in assay [16], in assay [17] and in [18] was inactive. For the same compound, the result in assay [19] and in [20] was inactive.

In the case of `N#Cc1ccccc1O`, the compound was called inactive in assay [1], in [2], in assay [3], in [4], in [5] and in [7]. Besides, the call in assay [8], in assay [9], in assay [10], in assay [11], in assay [12] and in assay [13] was inactive. For the same compound, the outcome in assay [14], in [15], in [16], in assay [17], in assay [18] and in [19] was inactive. In addition, the call in assay [20] was inactive. Besides, the AC50 in [6] is 10.8 µM (active).

As for `CSc1ccc(Cl)cc1`, the result in assay [1], in assay [2], in [3], in assay [4], in assay [5] and in assay [6] was inactive. In addition, the outcome in assay [7], in [8], in [9], in [10], in assay [11] and in assay [12] was inactive. The compound was called inactive in assay [13], in assay [14], in assay [15], in assay [16], in assay [17] and in [18]. In addition, the compound was called inactive in assay [19] and in [20].

In the case of `OC(O)C(F)(F)C(F)(F)F`, the outcome in assay [1], in assay [2], in [3], in assay [6], in assay [8] and in assay [9] was inactive. For the same compound, the result in [10], in [11], in assay [12], in assay [13], in assay [14] and in [15] was inactive. Also, the compound was classed as inactive in assay [16], in assay [17], in [18], in assay [19] and in assay [20]. In addition, the AC50 was 117 µM (active) in assay [4], 150 µM (active) in assay [5] and 96 µM (active) in assay [7].
